# Screening results: PubChem BioAssay, National Center for Advancing Translational Sciences (NCATS)
# S-ASM inh – blocks human secretory acid sphingomyelinase; AID 504937; placental ASM, HMU-PC fluorogenic substrate, 60 min; actives 0.006% (n = 340,000); P17405; Potency, µM (series often up to 57.5 µM), for inactives: at the top dose activity change, negative = inhibition, most hits filed as inhibitors; also: potency is read from the fitted curve at half-maximal effect
#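 Steps: dispense placental human ASM, pin compound, wait 10 min at room temperature, add HMU-PC0 substrate at 9 uM final, incubate 60 min at 37 °C, add stop solution raising pH to 10, read fluorescence.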
# Mito fusion yeast – inhibitors of mitochondrial division or activators of mitochondrial fusion; S. cerevisiae fusion-defective mutant growth rescue, CellTiterGlo 48 h; Potency, µM (series often up to 46.1 µM), inactives show at the top dose growth rescue (activation), most hits filed as activators; actives 0.23% (n = 320,000); also: potency is read from the fitted curve at half-maximal effect; % of control where 0% means no effect; nearly all actives have a fitted effect of over 45% in size
#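 Growth-rescue viability read-out: after 48 h at the non-permissive 37C in glycerol/ethanol YPEG, yeast mitochondrial fusion mutants are measured by CellTiterGlo luminescence; compounds (23 nl pinned per well) restoring growth score as division inhibitors or fusion activators.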
# LDHA inh – LDHA (human) enzyme inhibition; purified LDHA, NADH/diaphorase-resazurin fluorescence; stronger effect = lower value; actives 0.15% (n = 480,000); P00338; activity change, % (values are at about 110 or 230 µM); in the data active = activity change below about -30%; inconclusive = mostly about -25% to -30%;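 also: plate controls were DMSO wells for no effect and wells without enzyme for full effect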
#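 Remaining NADH was detected by diaphorase (0.133 mg/mL) converting 37 µM resazurin to fluorescent resorufin, read at 0 and 20 minutes. The preceding 5-minute room-temperature reaction used 2 nM LDHA, 0.2 mM sodium pyruvate and 0.06 mM NADH at pH 7.4.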
# IDH1 R132H inh – human IDH1 R132H inhibition. Potency, µM (titrated, usually from 76.6 µM), inactives show at the top dose activity change, negative = inhibition, usual class: inhibitors. AID 602179. IDH1-R132H enzyme, NADPH consumption, diaphorase/resazurin fluorescence. actives 0.093% (n = 390,000). O75874; also: potency is read from the fitted curve at half-maximal effect; % is scaled to controls: 0 for no effect and ±100 for the full control effect; nearly all actives have a fitted effect of over 65% in size
# Target sequence (O75874 whole entry R132H, stated change not applied): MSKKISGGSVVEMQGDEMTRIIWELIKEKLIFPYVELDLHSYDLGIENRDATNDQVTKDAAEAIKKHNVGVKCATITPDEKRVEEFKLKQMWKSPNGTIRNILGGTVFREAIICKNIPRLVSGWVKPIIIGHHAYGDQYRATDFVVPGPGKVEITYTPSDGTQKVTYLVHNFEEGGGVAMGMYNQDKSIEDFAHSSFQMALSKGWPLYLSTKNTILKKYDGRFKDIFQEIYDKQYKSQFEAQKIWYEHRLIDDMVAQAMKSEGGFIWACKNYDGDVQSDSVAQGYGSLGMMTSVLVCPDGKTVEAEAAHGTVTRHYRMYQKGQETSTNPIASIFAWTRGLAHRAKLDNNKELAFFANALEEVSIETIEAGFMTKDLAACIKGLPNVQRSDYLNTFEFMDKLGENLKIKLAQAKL
#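 IDH1-R132H (0.5 ug/mL dispensed) in pH 7.5 Tris buffer was preincubated 30 min with compound, then given a substrate mix of 0.016 mM NADPH and 2 mM alpha-KG for 80 min at room temperature; remaining NADPH was read by diaphorase/resazurin fluorescence.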
# RGS4 inh – inhibitors of human regulator of G protein signaling 4; P49798; Transcreener GDP fluorescence polarization, RGS4-accelerated GTP hydrolysis; Potency, µM (titrated, usually from 114 µM), for inactives: at the top dose activity change, negative = inhibition, most hits filed as inhibitors; actives 0.039% (n = 390,000); AID 504845; also: potency is read from the fitted curve at half-maximal effect; % is scaled to controls: 0 for no effect and ±100 for the full control effect; nearly all actives have a fitted effect of over 75% in size
# Target sequence (P49798 whole entry, looked up): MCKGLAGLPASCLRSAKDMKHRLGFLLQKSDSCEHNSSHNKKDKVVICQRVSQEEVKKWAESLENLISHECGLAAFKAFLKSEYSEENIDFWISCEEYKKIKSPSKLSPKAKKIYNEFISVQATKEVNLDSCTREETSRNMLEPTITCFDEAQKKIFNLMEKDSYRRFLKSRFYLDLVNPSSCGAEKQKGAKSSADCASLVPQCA
#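 MLSMR compounds (23 nl, pin-transferred) preincubated 10 min at room temperature with a 500nM (2x) first reagent, then RGS4 at 900nM (2x) plus Transcreener GDP mix added; fluorescence polarization (620/688 nm) read before and after 90 min at 30 °C.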
# ClpP mod – qHTS Assay for Activators of ClpP | actives 1.9% (n = 340,000) | ATP-dependent Clp protease proteolytic subunit (Bacillus subtilis (strain 168)), P80244 | Potency, µM (doses to about 57.5 µM), inactives show top-dose activity change, negative = active | purified B. subtilis ClpP, FRET peptide cleavage, 20 min; active = well fitted falling curve with a large enough effect; inconclusive = small, poorly fitted or top-dose-only effect; inactive = no such curve, though single readings can be large or run the other way; also: potency is read from the fitted curve at half-maximal effect; the source files actives as falling curves though it sought activators and does not explain the sign; nearly all actives have a fitted effect of over 65% in size
#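 Purified B. subtilis ClpP, 10 microg/mL final in Tris/HCl pH8 with KCl, BSA, glycerol and Tween-20, cleaved an Abz/nitrotyrosine-quenched decapeptide. Fluorescence (ex 320, em 430) was read at 0 and 20 min at room temperature. Delta was normalized to 5.8 microM ADEP and DMSO/no-enzyme controls.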
# * marks the source's active call; other numbers are inactive results; i = inactive; ? = inconclusive; . = not tested or not shown; [ ] = dose if it differs, or a comment. This excerpt belongs to a sample that is enriched for hits. Unless noted, calls follow the shape of the dose curve; as a rule, active = well fitted curve in the direction sought with a large enough effect; inconclusive = small, poorly fitted or top-dose-only effect, or another doubt; inactive = no such curve, though single readings can be large; an effect the other way counts as inactive or inconclusive.
SMILES,S-ASM inh,Mito fusion yeast,LDHA inh,IDH1 R132H inh,RGS4 inh,ClpP mod
COc1cccc(Nc2nc(-c3cc4cc(OC)ccc4oc3=O)cs2)c1,.,.,-4,.,.,.
O=C(CSc1nc2scc(-c3ccccc3)c2c(=O)[nH]1)Nc1ccccc1,0%,-2%,-7,9%,-46%,3%
CCOC(=O)N1CCN(C(=O)Cn2nc(-c3ccc(F)cc3)ccc2=O)CC1,.,.,3,.,.,.
CCc1nn2c(=O)cc(CNc3ccc(C(=O)NCC(=O)OC)cc3)nc2s1,.,.,4,.,.,.
CCCC(=O)Nc1ccc(C(=O)NN2C(=O)c3ccccc3C2=O)cc1,4%,-2%,-10,8%,0%,1%
CN1CCN(c2nc(-c3ccco3)cc(C(F)(F)F)n2)CC1,2%,-7%,-6,2%,6%,-30%
CCC1NC(=O)c2cc(S(N)(=O)=O)c(Cl)cc2N1 (stereo not given),87%,1%,-2,16%,-30%,5%
Cc1occc1-c1nnc(SCc2cc3c(cc2Br)OCCO3)n1C,.,.,3,.,.,.
CCOc1ccc2oc(=O)cc(C)c2c1,5%,1%,-9,12%,17%,32µM*
COc1ccc(-n2c(SCC(=O)N/N=C/c3ccccc3OCC(=O)O)nc3ccccc3c2=O)cc1,3%,-2%,-11,1%,4%,-1%
Cc1oc2ncnc(N)c2c1C,12%,-4%,-7,0%,25%,-10%
Nc1ccc(-c2nc3ccc(N)cc3[nH]2)cc1,195%,2%,-1,-3%,-13%,4%
NS(=O)(=O)c1cccc(NC(=O)COC(=O)CCSc2ccccc2)c1,2%,-9%,-10,9%,-2%,16µM*
COc1ccc(NC(=O)CN(C)C(=O)/C=C/c2ccc(S(=O)(=O)N3CCCCCC3)cc2)cc1,-1%,4%,-10,-3%,7%,-12%
Cc1nc2cc(-c3cccs3)[nH]n2c(=O)c1C,6%,.,4,7%,-29%,14µM*
O=C(NCC(O)c1ccccc1C(F)(F)F)c1cnccn1 (stereo not given),.,.,10,.,.,.
C/C(=N\NS(=O)(=O)c1ccccc1)c1ccccc1,5%,-5%,-5,-1%,-28%,.
CCCNC(=O)NC(=O)CN(CCC1CCCCC1)CC(N)=O,.,.,-1,.,.,.
Cc1cc(-c2cc(-c3ccc(Cl)cc3)on2)nc(NCC2CC2)n1,10%,1%,-4,17%,-10%,14µM*
O=c1onc2cnc3ccccc3n12,.,9.2µM*,.,.,-23%[56.9 µM],.
O=C(O)Cc1coc2cc3c(cc12)CCC3,1%,-3%,-7,10%,18%,25µM*
Cn1ncc(Cl)c1C(=O)N1CCN(c2ccc(Cl)c(Cl)c2)CC1,-6%,7%,-7,7%,3%,16µM*
Cc1nc2nc3ccn(CCN4CCOCC4)c(=O)c3c(-c3ccccc3)n2n1,.,.,2,.,.,.
C[C@H]1CC[C@H]2C(=O)N3[C@H](c4ccccc4Br)[C@@H](C)CC[C@H]3C(=O)N2[C@@H]1c1ccccc1Br,.,22µM*,.,.,.,.
O=C(NCc1ccco1)c1ccc2c(c1)C(=O)N(Cc1ccccc1)C2=O,-4%,-1%,-7,-4%,11%[11.4 µM],28µM*
SMILES,S-ASM inh,Mito fusion yeast,LDHA inh,IDH1 R132H inh,RGS4 inh,ClpP mod
CC(Oc1ccccc1)C(=O)Nc1cccc(-c2nc3ccccc3[nH]2)c1 (stereo not given),-6%,-1%,-5,5%,13%,35µM*
COc1ccccc1CNS(=O)(=O)c1c(C)nc2sc(C)cn2c1=O,.,.,1,15%,-7%,32µM*
CCOC(=O)c1[nH]cnc1C(=O)Nc1cccc(N)n1,2%,0%,2,3%,-7%,14µM*
CCOc1ccc(NC(=O)CN(C)C(=O)CCCc2nc3ccccc3c(=O)[nH]2)cc1OCC,0%,1%,-7,0%,17%,16µM*
COCc1c(C(=O)N2CCN(S(=O)(=O)c3ccccc3Cl)CC2)oc2ccccc12,-3%,11%,-6,-2%,16%,1%
COC(=O)C1=CNC=C(C(=O)OC)C1c1ccc(C(=O)OC)cc1,i,4%,-3,-3%,30%,28µM*
COc1ccc(N(C)S(=O)(=O)c2cccc(C(=O)Nc3nc4ccccc4[nH]3)c2)cc1,-5%,-2%,-5,-4%,9%,28µM*
CC(CCc1ccccc1)N1CCN(Cc2ccccc2)CC1 (stereo not given),2%,0%,-31*,3%,-7%,0%
OCc1cn(-c2ccccc2)nc1-c1ccco1,6%,3%,-3,6%,-45%,?
CCOc1ccccc1NC(=O)CCC(=O)Nc1ccc2nc(N3CCN(C)CC3)cc(C)c2c1,375%,-3%,-6,-2%,19%,25µM*
Fc1ccc(-n2cc(CNCCc3cccnc3)c(-c3ccccc3Cl)n2)cc1,0%,?,-5,-1%,9%,28µM*
O=c1c2ccccc2nc2n1CCN2,2%,-4%,-2,16%,0%,16µM*
COc1ccc(CNC(=O)c2sc3nc[nH]c(=O)c3c2C)cc1,.,.,1,-6%,-10%,40µM*
CC(=O)NC1(C)CCCCC1,.,.,5,.,.,.
COCCn1c(CCC(=O)Nc2ccc(C)cc2)nc2c1c(=O)[nH]c(=O)n2CC(C)C,.,.,2,.,.,.
CCc1cccc(NC(=O)Cc2n[nH]c(=O)c3ccccc23)c1,.,.,0,.,.,.
CC(C)OC(=O)c1c(NC(=O)c2ccco2)sc2c1CCCCC2,14%,8%,8,-3%,-15%,28µM*
COC(=O)c1c(-n2cnnn2)sc(C)c1C,0%,-1%,2,-3%,12%,22µM*
CC(=O)Nc1ccc(S(=O)(=O)Oc2ccc(C(=S)N3CCC(O)CC3)cc2)cc1,.,-11%,-2,1%,?,1%
O=C(/C=C/c1ccccc1O)c1ccco1,-3%,-4%,-10,8%,-25%,1.6µM*
C/C(=N\NC(=O)COc1cccc2ccccc12)c1cccs1,.,-3%,-10,-4%,9%,-5%
